# From PubChem BioAssay AID651965 (National Center for Advancing Translational Sciences (NCATS), 2013)
# The whole screen tested about 340,000 compounds, of which about 6,400 (1.9%) were called active. About 4% were inconclusive and are not listed. Calls come from the whole dose curve; as a rule, active = well fitted falling curve with a large enough effect; inconclusive = small, poorly fitted or top-dose-only effect; inactive = no such curve, though single readings can be large or run the other way. What follows is part of a selection rich in actives, with near analogues and random picks from the rest. Where a call stands in place of a potency, no number is given.
# Target: ATP-dependent Clp protease proteolytic subunit (Bacillus subtilis (strain 168)) (UniProt P80244)
# Test: qHTS Assay for Activators of ClpP; note: the source files actives as falling curves though it sought activators and does not explain the sign; nearly all actives have a fitted effect of over 65% in size
# Conditions: purified B. subtilis ClpP, FRET peptide cleavage, 20 min; series mostly up to 57.5 µM
# Outline: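 ClpP 10 microg/mL final, pH 8 Tris/KCl buffer with BSA, glycerol, Tween-20; compound pinned in; FRET-FV substrate; RT 20 min; Ex320/Em430; ΔFRET vs ADEP 5.8 microM, DMSO, no enzyme.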
# Potency is the fitted concentration of half-maximal effect.
# Chain of ATP-dependent Clp protease proteolytic subunit (Bacillus subtilis (strain 168)) (P80244 whole entry, looked up): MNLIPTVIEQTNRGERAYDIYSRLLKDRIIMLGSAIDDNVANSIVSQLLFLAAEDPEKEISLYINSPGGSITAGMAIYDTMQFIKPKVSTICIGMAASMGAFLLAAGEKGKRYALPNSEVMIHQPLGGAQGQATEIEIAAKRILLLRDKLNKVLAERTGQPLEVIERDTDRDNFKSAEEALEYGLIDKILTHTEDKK
row,Compound,Potency
1,CCC(CC)C(C(=O)NC1CCCC1)N1CCN(c2cc(C)nc3ccccc23)CC1 (stereo not given),inactive
2,Cc1nc2c(OCc3cccc(Cl)c3)cccn2c1N(C)CC1CC1,inactive
3,CCc1cc(Br)ccc1NC(=O)C1CCCO1 (stereo not given),inactive
4,COc1cccc(C2C(C(=O)Nc3ccc(C)cc3C)=C(C)Nc3c(C(=O)Nc4ccccc4)cnn32)c1 (stereo not given),inactive
5,Cc1ccc(CNC(=O)CSC2=Nc3ccccc3C3=NC(C)C(=O)N23)cc1 (stereo not given),inactive
6,CCOc1ccc(CC(=O)NC2CCN(Cc3ccccc3)CC2)cc1,inactive
7,O=C(NCc1ccc(F)cc1)c1cc(C2CCCCN2C(=O)C2CCCCC2)on1 (stereo not given),inactive
8,CCC(=O)N(Cc1cc2ccccc2[nH]c1=O)c1ccc(OC)cc1,inactive
9,O=C(Nc1cccc2cccnc12)c1ccc2sc([C@H]3C[C@H](O)[C@@H](CO)O3)nc2c1,inactive
10,Cc1cc(OCC(=O)Nc2nccs2)c2c(C)c(C)c(=O)oc2c1,31.6 µM (active)
11,CC1(C(=O)Nc2ccc3c(c2)OCCO3)CSCC(=O)N1CCOc1ccccc1 (stereo not given),inactive
12,CCCCCn1c(=O)[nH]c2cc(C(=O)NCCN(C)CCCC)ccc2c1=O,inactive
13,CC(=O)c1ccc[n+](C(C)CCC(C)[n+]2cccc(C(C)=O)c2)c1 (stereo not given),inactive
14,CC(=O)c1sc2nc(SCC(=O)N3CCCCC3)[nH]c(=O)c2c1C,31.6 µM (active)
15,CCc1nc2c(OCc3ccc(F)c(F)c3)cccn2c1N(C)C(=O)c1ccco1,inactive
16,O=C1NC(Cc2ccccc2)c2nc3ccc(Br)cc3c(=O)n2-c2cc3ccccc3cc21 (stereo not given),inactive
17,COc1ccc(-c2c(C)nn3c(N4CCC(C(=O)NCCC(C)C)CC4)cc(C)nc23)cc1OC,inactive
18,CCc1ccc(-c2cc(C(=O)NN3CCN(C)CC3)c3ccccc3n2)cc1,31.6 µM (active)
19,S=C(NCCc1ccccc1)NCc1ccccc1Cl,inactive
20,O=C(Nc1ccccc1)N1CCN(C2c3ccccc3-c3ccccc32)CC1,31.6 µM (active)
21,COc1ccc(-c2csc(NC(=O)c3ccc(N4C(=O)CCC4=O)cc3)n2)cc1OC,14.1 µM (active)
22,Clc1ccc(-c2cccc3nccn23)cc1,inactive
23,CCc1c(-c2ccc(F)cc2)ncn1Cc1cccc(-c2ccccc2)c1,inactive
24,Cc1ccc(S(=O)(=O)N2CC3C(=O)C[C@@H](c4ccccc4Cl)N(S(=O)(=O)c4ccc(C)cc4)C3CC2c2ccccc2)cc1 (stereo not given in full),inactive
25,O=C(CC[C@H]1O[C@@H](n2ccc(=O)[nH]c2=O)[C@H](O)[C@@H]1O)N[C@H](Cc1ccccc1)C(=O)NCc1ccco1,inactive

row,Compound,Potency
1,Cc1cc2nn(-c3ccc(Cl)cc3)nc2cc1NC(=O)C(C)C,inactive
2,CN1CCN(c2ccc3c(c2)OC[C@H](Cc2ccccc2)NS3(=O)=O)CC1,inactive
3,COc1ccc(C(=O)Nc2c(Cl)cc(Cl)cc2C(=O)N2CCC(C)CC2)cc1,15.8 µM (active)
4,O=[N+]([O-])c1ccc(CN2CC(N3CC=CC3)CS2(=O)=O)cc1 (stereo not given),inactive
5,CC(CN1CCOCC1)OC(=O)c1ccc(Cl)cc1Cl (stereo not given),inactive
6,NCCCNC(=S)NCCCN(Cc1ccc(Cl)cc1)c1ccc(Br)cn1,inactive
7,O=C(OCc1cn([C@H]2C[C@H](c3ccccc3)N(C(=O)c3cccs3)C[C@@H]2O)nn1)c1ccccc1,inactive
8,OC[C@@H]1CN(Cc2ccc(F)cc2)C[C@H](n2cnc3c(NC4CCCC4)ncnc32)O1,inactive
9,CCCOC(=O)Cc1c(O)c2ccccc2[nH]c1=O,25.1 µM (active)
10,CCCS(=O)(=O)Nc1cccc(-c2cn3ccsc3n2)c1,inactive
11,O=C(Nc1ccc2nc(SCC(=O)N3CCCc4ccccc43)sc2c1)c1ccc(Cl)cc1,10 µM (active)
12,OC(CBr)C[n+]1cccc2cc(Br)ccc21 (stereo not given),inactive
13,COc1cc2[nH]c(=O)n(Cc3ccc(C(=O)NCc4ccc(C)cc4)cc3)c(=O)c2cc1OC,10 µM (active)
14,CCCCNC(=O)C[C@@H]1C[C@@]2(C(=O)OCC)CCC=C2N(Cc2cccc3ccccc23)C1=O,inactive
15,N#CCCN(C(=O)Nc1ccc(Cl)c(Cl)c1)C1CCCCC1,inactive
16,O=C(CC1Nc2ccccc2NC1=O)Nc1ccccc1 (stereo not given),inactive
17,C=C(C)CSc1nc(N)c2c3c(sc2n1)CCC3,12.6 µM (active)
18,COc1cc(C(O)c2nc(-c3cccc(C(=O)O)c3)cs2)ccc1F (stereo not given),inactive
19,Nc1nc2ncccn2c1-c1ccccc1,inactive
20,Cc1ccc(S(=O)(=O)N2[C@@H](Cc3ccccc3)CO[C@H]2CC(=O)OCc2ccccc2)cc1,inactive
21,Cc1ccc(C2=N/C(=C\c3ccc(OS(=O)(=O)c4ccc(C)cc4)cc3)C(=O)O2)cc1,inactive
22,CCc1ccccc1NC(=O)CN1CCN(C(=O)c2cc(C3CC3)nn2-c2ccccc2)CC1,inactive
23,O=C(c1ccc2c(=O)n(Cc3ccco3)c(=S)[nH]c2c1)N1CCCC1,inactive
24,CN1OC[C@@H]2CN(C(=O)c3ccc(-c4ccccc4)cc3)[C@H](c3ccc(-c4cccc(F)c4)cc3)C[C@@H]21,inactive
25,COc1cc(Cn2c3ccc(NC(=O)CC(C)c4ccccc4)cc3c(=O)n2C)ccc1F (stereo not given),inactive
